Over roughly 4,500 sequences, “log2 normalized fluorescence” has its median near -0.34; the highest 2% begin near 3.3. The sample as a whole holds a higher share of the highest values than the screen did.

MAX:MAX (p21), sequence (P61244 other isoform, or with tags, fused parts or gaps): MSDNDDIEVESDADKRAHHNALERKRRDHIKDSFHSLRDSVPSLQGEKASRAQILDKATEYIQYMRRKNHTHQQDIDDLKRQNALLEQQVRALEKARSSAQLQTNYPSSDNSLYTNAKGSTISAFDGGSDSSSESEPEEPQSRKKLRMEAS

This experiment concerns the target MAX:MAX (p21) (human, UniProt P61244-2 1-151). Description: protein-binding microarray (anti-MAX antibody); PBM: 15 mM Tris-HCl pH 7.5, 100 mM KCl, 0.075% NP40, 7.5 mM beta-mercaptoethanol, 375 ng/ul BSA, 8 ng/ul poly(dA-dT):(dA-dT), 550 ng complex, 60 min, room tempe; high values mean tight binding. To be noted: protein: recombinant; tags: 6xHis; chain copies: 2; label: 3' end of printed strand (linker) attached to glass slide; dsDNA, one strand shown. A digest of the protocol: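 Binding, given as log2 normalized fluorescence, was measured on a custom Agilent glass array. The array bore ~5000 unique 12-nt sequences spotted in triplicate and converted to double strands by primer extension. It was incubated with 550 ng of human His-tagged MYC:MAX or MAX:MAX dimers from E. coli for 60 min at room temperature in Tris-KCl buffer, pH 7.5, with NP40, BSA and poly(dA-dT) competitor, and bound protein was detected with anti-MAX and secondary antibodies and scanned at 543 nm.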
In the case of “CCGGCTGACACGTGGACTTAATAGCTAAGATTACTATATCGACG”, the binding signal was 3.07 log2 normalized fluorescence.

As to “CCGGCTGAGACGTGGTCTTAATAGCTAAGATTACTATATCGACG”, the binding signal was 1.44 log2 normalized fluorescence. The same measure for “CCGGCTGACACGTGGCGTTAATAGCTAAGATTACTATATCGACG”: 3.2 log2 normalized fluorescence; for “CCGGCGGGCACGTGGGATTAATAGCTAAGATTACTATATCGACG”: 3.48 log2 normalized fluorescence; for “CCGGCTCACACGAGGTTTTAATAGCTAAGATTACTATATCGACG”: 3.32 log2 normalized fluorescence. As to “CCGGCTGACACGTTGTTTTAATAGCTAAGATTACTATATCGACG”, the binding signal was 3.22 log2 normalized fluorescence. The figure for “CCGGCTGACACGTGACGTTAATAGCTAAGATTACTATATCGACG” is 3.23 log2 normalized fluorescence. In the case of “CCGGCGAGCACGTGGTATTAATAGCTAAGATTACTATATCGACG”, the binding signal was 3 log2 normalized fluorescence.

As to “CCGGCTGATGCAGCGTATTAATAGCTAAGATTACTATATCGACG”, the binding signal was -0.0989 log2 normalized fluorescence. As to “CCGGCTGATGCTGAGTATTAATAGCTAAGATTACTATATCGACG”, the binding signal was 0.00915 log2 normalized fluorescence.

On to “CCGGCTGACATTTGGTGTTAATAGCTAAGATTACTATATCGACG”, for which the binding signal was -0.316 log2 normalized fluorescence. The figure for “CCGGCAGAAACGTGTTATTAATAGCTAAGATTACTATATCGACG” is 2.96 log2 normalized fluorescence.

With “CCGGCTCACACGTTTTATTAATAGCTAAGATTACTATATCGACG”, the binding signal is 3.25 log2 normalized fluorescence. The same measure for “CCGGCTGGCACGAGGTTTTAATAGCTAAGATTACTATATCGACG”: 3.28 log2 normalized fluorescence; for “CCGGCTGCCACGTGGTATTAATAGCTAAGATTACTATATCGACG”: 3.42 log2 normalized fluorescence.

In the case of “CCGGCAGACACGTGATATTAATAGCTAAGATTACTATATCGACG”, the binding signal was 3.29 log2 normalized fluorescence. The figure for “CCGGCTGACACGTGCGTTTAATAGCTAAGATTACTATATCGACG” is 3.25 log2 normalized fluorescence. The same measure for “CCGGCTGAGGCGGCGTATTAATAGCTAAGATTACTATATCGACG”: -0.641 log2 normalized fluorescence; for “CCGGCTGACACGTGGTATTAATAGCTAAGATTACTATATCGACG”: 3.19 log2 normalized fluorescence; for “CCGGCTGAGACGCCGTATTAATAGCTAAGATTACTATATCGACG”: -0.749 log2 normalized fluorescence. The same measure for “CCGGCTGACGTACAGTATTAATAGCTAAGATTACTATATCGACG”: -0.0346 log2 normalized fluorescence; for “CCGGCCCTCACGTGGTATTAATAGCTAAGATTACTATATCGACG”: 3.26 log2 normalized fluorescence.

Take “CCGGCTGGCACGTGGTATTAATAGCTAAGATTACTATATCGACG”: the binding signal was 3.26 log2 normalized fluorescence. The figure for “CCGGCGTTCACGTGGTATTAATAGCTAAGATTACTATATCGACG” is 3.37 log2 normalized fluorescence; for “CCGGCTTACACGTGGTGTTAATAGCTAAGATTACTATATCGACG” it is 3.07 log2 normalized fluorescence. The same measure for “CCGGCTAACACGTTGTATTAATAGCTAAGATTACTATATCGACG”: 3.12 log2 normalized fluorescence. Regarding “CCGGCAGACATGTGGTGTTAATAGCTAAGATTACTATATCGACG”, the binding signal was 3.1 log2 normalized fluorescence. The figure for “CCGGCCTCCACGTGGTATTAATAGCTAAGATTACTATATCGACG” is 2.94 log2 normalized fluorescence. The same measure for “CCGGCAAACACGTAGTATTAATAGCTAAGATTACTATATCGACG”: 2.6 log2 normalized fluorescence. The same measure for “CCGGCGGGCACGTGGTCTTAATAGCTAAGATTACTATATCGACG”: 3.13 log2 normalized fluorescence. With “CCGGCTGAGCACTGGTATTAATAGCTAAGATTACTATATCGACG”, the binding signal was -0.181 log2 normalized fluorescence. Turning to “CCGGCGAACATGTGGTATTAATAGCTAAGATTACTATATCGACG”, the binding signal is 3.2 log2 normalized fluorescence. The figure for “CCGGCTGTGACGTGGTATTAATAGCTAAGATTACTATATCGACG” is 1.45 log2 normalized fluorescence; for “CCGGCTGCCACGTGATATTAATAGCTAAGATTACTATATCGACG” it is 3.13 log2 normalized fluorescence; for “CCGGCAAGCACGTGGTATTAATAGCTAAGATTACTATATCGACG” it is 3.27 log2 normalized fluorescence. The same measure for “CCGGCTGCCTCGTGGTATTAATAGCTAAGATTACTATATCGACG”: 3.36 log2 normalized fluorescence; for “CCGGCTGATTCACGGTATTAATAGCTAAGATTACTATATCGACG”: 0.000807 log2 normalized fluorescence; for “CCGGCTGATACGCCGTATTAATAGCTAAGATTACTATATCGACG”: -0.497 log2 normalized fluorescence. The same measure for “CCGGCTGACACGTTTAATTAATAGCTAAGATTACTATATCGACG”: 2.59 log2 normalized fluorescence; for “CCGGCTCCCACGTGGTATTAATAGCTAAGATTACTATATCGACG”: 3.4 log2 normalized fluorescence; for “CCGGCTGCCACGTGGTGTTAATAGCTAAGATTACTATATCGACG”: 3.07 log2 normalized fluorescence. As for “CCGGCTGAAGCGGGGTATTAATAGCTAAGATTACTATATCGACG”, the binding signal is 0.358 log2 normalized fluorescence. As for “CCGGCTGACACGTGAGTTTAATAGCTAAGATTACTATATCGACG”, the binding signal was 3.25 log2 normalized fluorescence. Turning to “CCGGCTGATAGGAGGTATTAATAGCTAAGATTACTATATCGACG”, the binding signal was -0.743 log2 normalized fluorescence.

In the case of “CCGGCTGACACGGGTTTTTAATAGCTAAGATTACTATATCGACG”, the binding signal was 2.09 log2 normalized fluorescence. The figure for “CCGGCTGAATCCCAGTATTAATAGCTAAGATTACTATATCGACG” is -0.681 log2 normalized fluorescence; for “CCGGCTGAGGGAGCGTATTAATAGCTAAGATTACTATATCGACG” it is -0.434 log2 normalized fluorescence; for “CCGGCTGAGTTACGGTATTAATAGCTAAGATTACTATATCGACG” it is -0.516 log2 normalized fluorescence. The same measure for “CCGGCCGACACCTGTTATTAATAGCTAAGATTACTATATCGACG”: 2.63 log2 normalized fluorescence. The figure for “CCGGCTGAGATGGAGTATTAATAGCTAAGATTACTATATCGACG” is -0.522 log2 normalized fluorescence. With “CCGGCGTATACGTGGTATTAATAGCTAAGATTACTATATCGACG”, the binding signal is 1.62 log2 normalized fluorescence. The same measure for “CCGGCTGAATAAGCGTATTAATAGCTAAGATTACTATATCGACG”: -0.651 log2 normalized fluorescence.

As for “CCGGCTGAAACGTGGAATTAATAGCTAAGATTACTATATCGACG”, the binding signal was 2.54 log2 normalized fluorescence.

In the case of “CCGGCGGACCCGTGGTATTAATAGCTAAGATTACTATATCGACG”, the binding signal was 2.46 log2 normalized fluorescence. The figure for “CCGGCAGACACGAGGTATTAATAGCTAAGATTACTATATCGACG” is 3.44 log2 normalized fluorescence. As to “CCGGCTGACACGTTGTCTTAATAGCTAAGATTACTATATCGACG”, the binding signal was 3.12 log2 normalized fluorescence. In the case of “CCGGCTTAGACGTGGTATTAATAGCTAAGATTACTATATCGACG”, the binding signal is 1.04 log2 normalized fluorescence. The figure for “CCGGCTGCCACGTGCGATTAATAGCTAAGATTACTATATCGACG” is 3.47 log2 normalized fluorescence. The figure for “CCGGCTGAATGTGGGTATTAATAGCTAAGATTACTATATCGACG” is 0.753 log2 normalized fluorescence; for “CCGGCTGAGTGTCGGTATTAATAGCTAAGATTACTATATCGACG” it is -0.348 log2 normalized fluorescence; for “CCGGCTGAGGCGGTGTATTAATAGCTAAGATTACTATATCGACG” it is -0.63 log2 normalized fluorescence.

Turning to “CCGGCTGAACCCTCGTATTAATAGCTAAGATTACTATATCGACG”, the binding signal is 0.0153 log2 normalized fluorescence. The same measure for “CCGGCTGATCGCACGTATTAATAGCTAAGATTACTATATCGACG”: 0.308 log2 normalized fluorescence.

Turning to “CCGGCTGATACATAGTATTAATAGCTAAGATTACTATATCGACG”, the binding signal is -0.533 log2 normalized fluorescence. The figure for “CCGGCTATTACGTGGTATTAATAGCTAAGATTACTATATCGACG” is 1.27 log2 normalized fluorescence; for “CCGGCTGACACGTGTGCTTAATAGCTAAGATTACTATATCGACG” it is 3.4 log2 normalized fluorescence. The figure for “CCGGCTGATTCAAGGTATTAATAGCTAAGATTACTATATCGACG” is -0.736 log2 normalized fluorescence; for “CCGGCTGACACGTGCTCTTAATAGCTAAGATTACTATATCGACG” it is 3.24 log2 normalized fluorescence.
